Bioassay records deposited in PubChem BioAssay by several laboratories.
A selection: hits, their analogues and other compounds. The true share with any hit is near 3.5%.
SKN-1 inh = blocks SKN-1 activity in C. elegans. C. elegans VP596 Pgst-4::GFP/RFP ratio, acrylamide-induced, 24 h. inhibition, % at 21.8 µM. 360,000 compounds, 0.49% hits;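 active = interference check ratio from 0.5 to 1.5 plus GFP to RFP signal ratio inhibition reaching or exceeding a fixed threshold, cut at about 30% in these data, passing the limit was not always enough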
M1 ag = activates human CHRM1 receptor | 360,000 compounds, 0.33% hits | AID 588814 | P11229 | CHO-K1 hM1, Fluo-8 calcium fluorescence, agonist mode; 0% DMSO, 100% acetylcholine EC100 | activation, % at 3 µM;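 active = activation above the run's mean compound activation plus 3 SD, cut at about 16% in these data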;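 also: peak over basal fluorescence ratio within a 140 s kinetic read after compound addition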
Target sequence (P11229 whole entry, looked up): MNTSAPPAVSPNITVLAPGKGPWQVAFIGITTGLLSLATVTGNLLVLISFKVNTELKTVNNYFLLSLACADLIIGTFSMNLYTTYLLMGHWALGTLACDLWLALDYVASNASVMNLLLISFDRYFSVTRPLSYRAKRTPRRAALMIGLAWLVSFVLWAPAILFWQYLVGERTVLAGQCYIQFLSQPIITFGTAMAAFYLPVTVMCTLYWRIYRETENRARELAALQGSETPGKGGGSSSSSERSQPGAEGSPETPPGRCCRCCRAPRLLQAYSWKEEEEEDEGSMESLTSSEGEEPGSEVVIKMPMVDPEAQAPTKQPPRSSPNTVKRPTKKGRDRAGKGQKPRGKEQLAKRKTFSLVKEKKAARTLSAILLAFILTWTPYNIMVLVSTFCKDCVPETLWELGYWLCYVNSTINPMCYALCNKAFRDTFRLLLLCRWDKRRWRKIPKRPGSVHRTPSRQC
CHRM1 PAM = potentiates human M1 receptor response to acetylcholine. P11229. CHO-K1 hM1, Fluo-8 calcium fluorescence, ACh EC20; 0% = ACh EC20, 100% = maximal ACh. activation, % at 3 µM. 360,000 compounds, 0.088% hits; in the data active = activation above about 19%, passing the limit was not always enough
ATG4B inhibitor = blocks human ATG4B protease cleavage of LC3 substrate; 340,000 compounds, 0.51% hits; ATG4B cleavage of LC3-PLA2, NBD-HPC fluorescence, 1 h; inhibition, % at 8.33 µM; AID 504462; Q9Y4P1; in the data active = inhibition above about 40%
M1 antag = blocks human M1 muscarinic receptor. inhibition, % at 3 µM. AID 588852. CHO-K1 hM1, Fluo-8 calcium fluorescence, ACh EC80 antagonist. P11229. 360,000 compounds, 1.3% hits;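 active = percent inhibition above its own plate's cutoff, namely the mean of that plate's compound wells plus 3 SD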;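 also: peak over basal fluorescence ratio during 140 s after agonist addition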
Myeloid diff MLP = compounds promoting myeloid differentiation. calls only at 10 µM. ER-HoxA9 myeloid progenitors, lysozyme-GFP differentiation, flow cytometry. AID 624256. 360,000 compounds, 1% hits;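 active = normalized GFP-positive differentiation at or above the plate's own cutoff, the solvent-only control mean plus 3 SD; inconclusive = no clear call, values can overlap the other calls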;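 also: cells exposed to compound for four days before flow analysis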
Myeloid diff = compounds promoting myeloid differentiation | shares compounds with Myeloid diff MLP | ER-HoxA9 myeloid progenitors, GFP/Mac1 double-positive flow | calls only | 2,300 compounds, 2% hits | AID 651706;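 active = share of green or green-and-red cells above 9 and 9% in run 1 or 4 and 3% in run 2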
GFP autofluor = compound fluorescence in myeloid differentiation counter-screen; shares compounds with Myeloid diff MLP; ER-HoxA9 myeloid progenitors, no estrogen, GFP autofluorescence flow cytometry; vehicle wells 0%, positive control 100%; fluorescence response, % (no concentration beside the values); 2,300 compounds, 7.4% hits; AID 651707;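 active = over 5% cells positive for green fluorescent reporter, or over 2% positive for both it and APC stain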
Numbers stand for hits; . = inactive; ? = inconclusive; / = not tested or not shown; + = active, no number.

SMILES	SKN-1 inh	M1 ag	CHRM1 PAM	ATG4B inhibitor	M1 antag	Myeloid diff MLP	Myeloid diff	GFP autofluor
CCOc1ccc(/C=C(\C#N)C(=O)c2c(C)[nH]c3ccccc23)cc1OC	.	.	.	.	.	.	/	/
CCOC(=O)N1CCN(C(=O)CSCC(=O)Nc2nc(-c3ccc(C)cc3)cs2)CC1	.	.	.	.	.	.	.	.
CC(C)n1nc(C(=O)Nc2cccc(S(=O)(=O)NCc3ccco3)c2)c2ccccc2c1=O	.	.	.	.	.	.	/	/
C=Cc1ccc(Cn2c(C)c(C(=O)NCc3cccc([N+](=O)[O-])c3)sc2=O)cc1	.	.	.	/	.	.	/	/
C=C(C)Cn1c2ccc(NC(=O)CCc3cccnc3)cc2c(=O)n1C	.	.	.	/	.	.	/	/
COc1ccc(-c2ccc(-c3noc(-c4ccco4)n3)c(OC)n2)cc1	.	.	.	.	.	.	/	/
Cc1cccc(NC(=O)CNC(=O)CCc2nc3sc4c(c3c(=O)[nH]2)CCCC4)c1C	.	.	.	.	.	+	.	.
O=C1CCC[C@@H]2Cc3[nH]c4c(Cl)ccc(Cl)c4c3[C@@H]3CCN1[C@H]23	.	.	.	.	.	.	/	/
Brc1ccccc1OCCCN1CCCCCC1	.	.	.	.	.	.	/	/
FC(F)(F)c1cnc(-c2cnc(-c3cccnc3)nc2)c(Cl)c1	.	.	.	.	.	.	/	/
O=C(O)c1ccccc1C(=O)N(Cc1ccccc1)Cc1ccccc1	.	.	.	.	.	.	/	/
COC(=O)c1ccc(CN(c2ccc(C)cc2)S(=O)(=O)c2ccc3c(c2)OCCO3)o1	.	.	.	.	.	.	/	/
CCCNC(=O)NC(=O)CSc1nc2ccccc2n1CC(C)C	.	.	.	.	.	.	.	.
COc1cc(OC)c2c(-c3cccc(-c4ccc(O)cc4)c3)cc(=O)oc2c1	.	.	.	.	.	+	.	.
c1ccc(CSc2n[nH]c(-c3ccco3)n2)cc1	.	.	.	.	.	.	/	/
Cc1nc(SCc2c(F)cccc2Cl)n[nH]1	.	.	.	.	.	.	/	/
CN(CC(=O)O)S(=O)(=O)c1ccc2c(c1)NC(=O)CC(=O)N2	.	.	.	.	.	.	/	/
COc1cccc(-c2sc3ccccc3c2-c2ccc(OCCN3CCCCC3)cc2)c1	.	.	.	.	.	.	.	.
COC(=O)c1c[nH]c2c1-c1cc(C(=O)OCc3ccccc3)n(S(=O)(=O)c3ccc(C)cc3)c1C(=O)C2=O	.	.	.	.	.	/	/	/
CN1CCN(C(c2ccccc2)c2ccc(Cl)cc2)CC1 (centres undefined)	.	.	.	.	.	.	/	/
COc1cc(C2OC(=O)c3ccccc3S2)cc(OC)c1OC (centres undefined)	.	.	.	.	.	.	/	/
COCCCNC(=S)NC1CC2CCCC(C1)N2Cc1ccco1 (centres undefined)	.	.	.	.	.	.	.	.
COc1ccc(CN2C(=O)C(CC(=O)NCCc3ccccn3)CC(C(=O)N3CCOCC3)=C2C)cc1 (centres undefined)	.	.	.	/	.	.	/	/
COc1cc(S(=O)(=O)NCc2ccc3c(c2)OCO3)ccc1F	.	.	.	.	.	.	/	/
COc1ccc(OC)c(NC(=O)CNC(=O)c2ccc([N+](=O)[O-])cc2)c1	.	.	.	.	.	.	.	.
SMILES	SKN-1 inh	M1 ag	CHRM1 PAM	ATG4B inhibitor	M1 antag	Myeloid diff MLP	Myeloid diff	GFP autofluor
COc1ccccc1C(c1nnnn1Cc1ccco1)N1CCN(c2cccc(C)c2C)CC1 (centres undefined)	.	.	.	.	.	.	.	.
Cc1nn(Cc2ccc([N+](=O)[O-])cc2)c(=O)n1-c1ccc(Cl)cc1	.	.	.	.	.	+	.	.
CC1Nc2ncnc(N3CCOCC3)c2N(Cc2ccccc2)C1=O (centres undefined)	.	.	.	.	.	.	.	.
CN1/C(=C\C(=O)C[n+]2cccc(Br)c2)C(C)(C)c2ccccc21	.	.	.	.	.	+	.	.
Cc1ccc(NS(=O)(=O)c2cccc(C(=O)NNC(=O)c3ccco3)c2)c(C)c1	.	.	.	.	.	+	.	.
Cc1ccc(NS(=O)(=O)c2cccc(C(=O)O)c2)c(C)c1	.	.	.	.	.	.	/	/
CCCNC(=O)C1(C)CCCN(C(=O)c2sccc2C)C1 (centres undefined)	.	.	.	/	.	.	/	/
Cc1cccc(-c2ocnc2C(=O)Nc2ncc(C)s2)c1	.	.	.	/	.	.	/	/
COc1ccc(N/C=C2/CCCCC2=O)cc1	.	.	.	.	.	.	.	.
CCOC(=O)c1c(NC(=O)c2noc(C)c2[N+](=O)[O-])sc(C(C)=O)c1C	.	.	.	.	.	.	/	/
CC(=O)c1ccc(N2CCN(C(=O)c3ccc(S(=O)(=O)NCc4ccco4)cc3)CC2)cc1	.	.	.	.	.	.	/	/
O=C(Cc1cn2ccsc2n1)NCCc1ccc(F)cc1	.	.	.	.	.	.	.	.
Cc1cccc2cc(CN(Cc3cccs3)S(=O)(=O)c3ccc4c(c3)OCCO4)c(=O)[nH]c12	.	.	.	.	.	.	.	.
Cn1c(N2CCN(C(=O)Nc3ccc(F)cc3)CC2)nc2ccccc21	.	.	.	.	.	.	/	/
Cc1ccc(S(=O)(=O)N2C[C@H]3n4c(=O)ccc(=O)n4C[C@H](OC(=O)Nc4c(C)noc4C)[C@@]3(O)C2)cc1	.	.	.	/	.	.	/	/
CCCNC(=O)C1(C)CCCN(Cc2c(F)cccc2F)C1 (centres undefined)	.	.	.	/	.	.	/	/
COc1ccc([C@H]2C[C@@H](O)[C@H](n3cc(-c4ccc(F)cc4)nn3)CN2CC2CCCCC2)cc1	.	.	.	/	.	.	.	.
CCOc1ccc(C(=O)Nc2cccc(-c3nc4cccnc4o3)c2)cc1Cl	.	.	.	.	.	+	.	.
NC(=O)c1ncn([C@@H]2O[C@H](CNCc3ccc(OCC(=O)Nc4nccs4)cc3)[C@@H](O)[C@H]2O)n1	.	.	.	.	.	.	/	/
